Laboratory results: PubChem BioAssay (NCI)
Compounds without any hit were thinned out: in the full panel of roughly 79,000, 15% have a hit. Active and inactive are the calls of the source. Rule as the data show it: active = growth inhibition above about 70%; inactive = the rest. Where a SMILES comes first, the peptide text is derived from it. Bridges are numbered along the chain shown (N, C = ends). [ ]: non-standard residue; d: D form. The star is where a group is joined. PhAc = O=C(Cc1ccccc1)*

What was measured:
[1] = NCI Yeast Anticancer Drug Screen. Data for the rad50 strain (AID 155);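 also: 0% = growth of vehicle-only cultures of the same strain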; conditions: S. cerevisiae rad50 strain growth inhibition; at 50.0 µM; active compounds read high
Method in brief: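 Compounds were tested on a yeast strain with an engineered DNA damage repair alteration; the reported value is growth inhibition normalised to vehicle treatment.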

[2] = NCI Yeast Anticancer Drug Screen. Data for the mec2-1 strain (AID 157); conditions: S. cerevisiae mec2-1 strain, at 50.0 µM, active compounds read high
Method in brief: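 Mutant yeast (mec2-1) grown with compound; growth inhibition relative to vehicle control reported.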

[3] = NCI Yeast Anticancer Drug Screen. Data for the sgs1 mgt1 strain (AID 161);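 also: 0% = growth of cultures given vehicle only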; conditions: S. cerevisiae sgs1 mgt1 strain, at 50.0 µM, active compounds read high
Method in brief: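 Compounds are added to genetically altered yeast, and growth is compared with cultures given vehicle alone to give percent inhibition.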

[4] = NCI Yeast Anticancer Drug Screen. Data for the cln2 rad14 strain (AID 165);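 also: 0% = growth equal to vehicle treated cultures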; conditions: S. cerevisiae cln2 rad14 strain, at 50.0 µM, active compounds read high
Method in brief: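 Readout is yeast growth inhibition versus vehicle-treated controls, using a strain with cln2 and rad14 alterations exposed to compound.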

[5] = NCI Yeast Anticancer Drug Screen. Data for the bub3 strain (AID 167); conditions: S. cerevisiae bub3 mutant strain, at 50.0 µM, active compounds read high
Method in brief: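 Growth of a checkpoint-deficient yeast mutant is measured after compound exposure. Values represent inhibition relative to vehicle.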

[6] = NCI Yeast Anticancer Drug Screen. Data for the mlh1 rad18 strain (AID 175); conditions: S. cerevisiae mlh1 rad18 strain growth inhibition; at 50.0 µM; active compounds read high
Method in brief: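 Genetically defined yeast (DNA repair-deficient) exposed to compounds; growth inhibition determined relative to vehicle.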

Measured: growth inhibition

CCCCCCCCOc1ccc(C=Nc2ccc(C)cc2)cc1
inactive: [1] -2.05% | [2] 19.3% | [3] 0.45% | [4] -9.8% | [5] 16.9% | [6] 13%

CCOC(=O)C1NC(=O)C(C(=O)OCC)C1C(C)C (configuration not stated)
inactive: [1] 9.45% | [2] 20.9% | [3] 0.35% | [4] -8.25% | [5] -4.05% | [6] -9.05%

COC(=O)C(C)C1Sc2ccccc2NC1=O (configuration not stated)
inactive: [1] 4.6% | [2] 1.85% | [3] -17.3% | [4] -4% | [5] -16.6% | [6] 2.6%

S=C(Cc1cccnc1)N1CCOCC1
inactive: [1] -7.85% | [2] 41.5% | [3] 8.2% | [4] -27.9% | [5] 5.15% | [6] 45.5%

Cc1ccc([N+](=O)[O-])c(P(=O)(O)O)c1
inactive: [1] 12.6% | [2] 13% | [3] -14.7% | [4] -3.45% | [5] 3.4% | [6] -12.2%

Cc1ccc(O)c(Cc2cc(C)cc(Cc3cc(C)ccc3O)c2O)c1
inactive: [1] 30.2% | [2] -7.85% | [3] 15.2% | [4] 36.9% | [5] -2.85% | [6] 42.4%

c1ccc(-c2nc(-c3ccccc3)n3nc4c(c3c2-c2ccccc2)CCCCCC4)cc1
inactive: [1] -6.65% | [2] 5.65% | [3] -19.6% | [4] -8.55% | [5] -0.35% | [6] 0.2%

Cc1ccc(S(=O)(=O)Oc2ccccc2NS(=O)(=O)c2ccccc2)cc1
inactive: [1] 68.2% | [2] 53.2% | [4] 52.1% | [5] 13.5% | [6] 48.1%
active: [3] 76.5%

CCCCCC(=O)OC
inactive: [1] 4.75% | [2] -8.15% | [3] -28.4% | [4] -17.1% | [5] -11.2% | [6] 10.8%

COC/C=C\COC
inactive: [1] 3.45% | [2] 5% | [3] 17.6% | [4] -2.15% | [5] -6.3% | [6] 22.1%

COCCCOC(=O)COc1ccccc1
inactive: [1] -11.3% | [2] -45.5% | [3] -8.65% | [4] -12.8% | [5] 11.9% | [6] -13.5%

O=C(Cc1ccccc1)N[C@@H]1COC(=O)[C@@H]2CCCN2C(=O)[C@@H]2CCCN2C1=O (PhAc-[dS]-Pro-Pro; ester 1-C)
inactive: [1] -33.4% | [2] 5.85% | [3] -17.2% | [4] 27.4% | [5] -1.7% | [6] -8.95%

Nc1nnc(-c2ccccc2)s1
inactive: [1] -11.8% | [2] 5.95% | [3] 2.2% | [4] 13.8% | [5] 5.85% | [6] 5.05%

Nc1nnc2c(=O)[nH]cnc2n1
inactive: [1] 2.25% | [2] -8.8% | [3] -29.2% | [4] -14.4% | [5] -12.2% | [6] -7.35%

O=C(OCC1OCOC(COC(=O)c2ccccc2)C(OC(=O)c2ccccc2)C1OC(=O)c1ccccc1)c1ccccc1 (configuration not stated)
inactive: [1] 9.85% | [2] 8.35% | [3] -4.6% | [4] -13.8% | [5] -0.65% | [6] 19.6%

N#CCC(=O)NCCc1ccccn1
inactive: [1] -6.75% | [2] -3.7% | [3] -13.8% | [4] -44.6% | [5] 10.2% | [6] -9.05%

CN1C(=O)C(O)(CC(=O)c2ccccc2)c2ccccc21 (configuration not stated)
inactive: [1] 0.15% | [2] 17.7% | [3] 3.3% | [4] -23.9% | [5] 23.4% | [6] -5.65%

COC(=O)C(=O)c1c(-c2cccnc2)[nH]c2ccccc12
inactive: [1] 7.3% | [2] -7.1% | [3] 1.05% | [4] -9.05% | [5] 13.2% | [6] 4%

Nc1nc(Cl)cc(Nc2cc(Cl)cc(Cl)c2)n1
inactive: [2] 53.6% | [4] 63.7% | [5] 59.6%
active: [1] 83.2% | [3] 79.7% | [6] 82.3%

C[C@H]1C(=O)c2c(cc(O)c(C3OC(CO)C(O)C(O)C3O)c2O)OC1c1ccc(O)c(O)c1 (some centres not stated)
inactive: [1] 2.65% | [2] -18.6% | [3] -16.8% | [4] 8.45% | [5] -0.25% | [6] 12.6%

CC(C)Oc1c(N(C)CCO)c2cc(Cl)ccc2oc1=O
inactive: [1] -6.1% | [2] 12.4% | [3] 3.45% | [4] 19.6% | [5] 5.75% | [6] 3.05%

OC1CC2CCCC2CC1O (configuration not stated)
inactive: [1] -9.45% | [2] -29.7% | [3] -6.95% | [4] 6.35% | [5] -9.65% | [6] -0.75%

CC1=CC(=O)Nc2ccccc2S1
inactive: [1] 43.2% | [2] 29.2% | [3] 59.2% | [4] 17% | [5] 56% | [6] 23.6%

O=S(=O)(N/N=C(/CC/C(=N\NS(=O)(=O)c1ccccc1)c1ccccc1)c1ccccc1)c1ccccc1
inactive: [1] 27.7% | [2] 5.2% | [3] 11.7% | [4] 7.55% | [5] -2% | [6] 7.95%

CC(=O)c1c(-c2ccc(Cl)cc2)c(-c2ccc(Cl)cc2)nn(CCN)c1=O
active: [6] 93%
inactive: [1] 38.1% | [2] 15.2% | [3] 29.2% | [4] 24.6% | [5] 42.7%

OC1CNC(=S)NC1
inactive: [1] -8.85% | [2] -10.2% | [3] -12.6% | [4] -22.2% | [5] -5.2% | [6] 12.9%

CC1(COc2ccccc2)NC(=O)c2ccccc2O1 (configuration not stated)
inactive: [1] -5.85% | [2] -13.4% | [3] 10.6% | [4] -46.2% | [5] 0.85% | [6] -6.25%

CN1C2CCC1CC(OC(c1ccccc1)c1ccccc1)C2 (configuration not stated)
inactive: [1] 11.1% | [2] 4.05% | [3] -15.4% | [4] 0.25% | [5] 2.7% | [6] 5.1%

CC(C)(C)OC(=O)C(N)Cc1ccccc1 (configuration not stated)
inactive: [1] -5.8% | [2] -6.6% | [3] 20.9% | [4] 0.35% | [5] 3.35% | [6] -22.6%

O=C(OCCNC1CCCCC1)c1ccc([N+](=O)[O-])cc1
inactive: [1] 8.85% | [2] 2.5% | [3] 1.45% | [4] -43.5% | [5] -4.5% | [6] 11.3%

Cc1cc2c(C(C)C)c(O)c(O)c(C=Nc3ccccc3O)c2c(O)c1-c1c(C)cc2c(C(C)C)c(O)c(O)c(C=Nc3ccccc3O)c2c1O
inactive: [1] -25.3% | [2] -9.2% | [3] -20.9% | [4] -23.4% | [5] -9.75% | [6] -26.3%

CCc1nc(N)nc(N)c1-c1ccc(N(CC)Cc2ccccc2)c([N+](=O)[O-])c1
inactive: [1] 7.35% | [2] -3.05% | [3] -6.05% | [4] 7.5% | [5] 3.4% | [6] -3.85%

COc1cc(C=Nc2ccc(C)c(Cl)c2)ccc1OC(=O)c1ccccc1
inactive: [1] -22.2% | [2] -9.05% | [3] -8.3% | [4] -12.8% | [5] 3.5% | [6] -0.3%

CCOC(=O)Cn1c(C(F)(F)F)nc2nc(Cl)c(Cl)nc21
inactive: [1] -0.6% | [2] -22.9% | [3] -33.5% | [4] -94.9% | [5] -19.9% | [6] -17.1%

C/C(N=NC(=S)N1CC(C)OC(C)C1)=C1\C=CC=CN1O (configuration not stated)
inactive: [1] -7.3% | [2] -2.15% | [3] 11.8% | [4] 12.3% | [5] 13.8% | [6] 8.85%

CSc1cc2c(cc1N)C(=O)c1ccccc1-2
inactive: [1] 12.5% | [2] 2.45% | [3] 7.4% | [4] -24.1% | [5] -13.1% | [6] 12.9%

CN1C(c2ccco2)NC(=O)C12CCN(Cc1ccccc1)CC2 (configuration not stated)
inactive: [1] 24.8% | [2] 7.25% | [3] 15.2% | [4] 10.2% | [5] 16.8% | [6] 16.1%

[Cl][Co][Cl].[NH-]CCC[NH-].[NH-]CCC[NH-]
inactive: [1] 1.5% | [2] 21.3% | [3] 13.3% | [4] 10.2% | [5] -4.4% | [6] 16.7%

CCOC(=O)C(NC(C)=O)(C(=O)OCC)C1CCCCC1=O (configuration not stated)
inactive: [1] -10.8% | [2] 2.65% | [3] -33.4% | [4] -3.4% | [5] -10.8% | [6] -20.5%

O=[N+]([O-])c1cc(Br)c2ccccc2c1
inactive: [1] 6.7% | [2] 4.9% | [3] 6.45% | [4] 2% | [5] 18.2% | [6] 15.1%

CC(=O)N(C(C)=O)c1cc2c3c(c1)CCCN3CCC2
inactive: [1] 2.2% | [2] -40.8% | [3] -22.1% | [4] -36.8% | [5] -16.1% | [6] -1.6%

COc1ccccc1NC(=O)C(=O)C1C(=O)Nc2ccccc2S1=O (configuration not stated)
inactive: [1] -14.3% | [2] -21.1% | [3] -44.6% | [4] 2.45% | [5] -41% | [6] -45.5%
